In test [1] the target is Lysosomal acid glucosylceramidase (Homo sapiens) (UniProt P04062). In words: Glucocerebrosidase-p2 (AID 348; in the data active = potency below about 10 µM; also: potency is read from the fitted curve at half-maximal effect). To be noted: purified GBA, blue fluorogenic substrate, 40 min. In outline:
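Normal human glucocerebrosidase (0.2 nM) with blue fluorogenic substrate (80 uM final) in citrate/phosphate pH 5.9 with 10mM sodium taurocholate, 0.01% tween-20; 40 min RT, NaOH/glycine stop; fluorescence Ex 365/Em 440; AC50 from a titration from 0.6 nM upwards.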

Test [2] is described as follows: AP1 Signaling Pathway (AID 357). Also: % is scaled to controls: 0 for no effect and ±100 for the full control effect. To be noted: ME-180 AP-1-bla reporter, EGF-induced, beta-lactamase ratio, 5 h; at 7.69 µM (top of the series) unless noted. In outline: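 Cells are seeded overnight, exposed to compound titrations and an EC50 level of EGF for 5 hours at 37 °C, then loaded with CCF4 dye for 2.5 hours. Beta-lactamase activity under the AP-1 element is read as a blue/green ratio.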

Test [3] is described as follows: NFAT Signaling Pathway (AID 444).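 Also: carbachol stimulus at about its EC50 of 1 µM final; % is scaled to controls: 0 for no effect and ±100 for the full control effect.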 To be noted: Jurkat NFAT-bla M1, carbachol, beta-lactamase ratio, 5 h; at 7.69 µM (top of the series) unless noted. In short, it runs like this: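 Jurkat cells with NFAT-driven β-lactamase reporter and co-expressed M1 receptor, stimulated with carbachol (final 1 uM, ~EC50), compound titration, 5 h at 37 °C. CCF4 loaded 1 h at RT; 460/530 nm ratio gave %activity and AC50.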

A short description of test [4]: Stat Signaling Pathway (AID 446).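 Also: ME-180 cervical cancer cells given 40 pM IL-6 alongside compound; SIE-controlled beta-lactamase reporter measured as 460/530 nm FRET emission ratio; % is scaled to controls: 0 for no effect and ±100 for the full control effect.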 To be noted: ME-180 (cervical carcinoma) SIE beta-lactamase reporter, IL-6 stimulated, 5 h; at 7.69 µM (top of the series) unless noted. In outline: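 Compound effects on IL-6-induced STAT reporter activity were measured in ME-180 cells. After overnight culture, cells were co-treated with 40 pM IL-6 for 5 hrs before beta-lactamase substrate loading at room temperature.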

The target of test [5] is Glucocorticoid receptor (Homo sapiens) (UniProt P04150). Briefly: GR-GFP Redistribution (AID 450;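 active = compounds whose dose series gives a full or clear partial fitted curve of increased nuclear translocation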; also: potency is read from the fitted curve at half-maximal effect). To be noted: U2OS GR-GFP nuclear translocation, laser cytometry, 2 h.
Glucocorticoid receptor (Homo sapiens), sequence (P04150 whole entry, looked up): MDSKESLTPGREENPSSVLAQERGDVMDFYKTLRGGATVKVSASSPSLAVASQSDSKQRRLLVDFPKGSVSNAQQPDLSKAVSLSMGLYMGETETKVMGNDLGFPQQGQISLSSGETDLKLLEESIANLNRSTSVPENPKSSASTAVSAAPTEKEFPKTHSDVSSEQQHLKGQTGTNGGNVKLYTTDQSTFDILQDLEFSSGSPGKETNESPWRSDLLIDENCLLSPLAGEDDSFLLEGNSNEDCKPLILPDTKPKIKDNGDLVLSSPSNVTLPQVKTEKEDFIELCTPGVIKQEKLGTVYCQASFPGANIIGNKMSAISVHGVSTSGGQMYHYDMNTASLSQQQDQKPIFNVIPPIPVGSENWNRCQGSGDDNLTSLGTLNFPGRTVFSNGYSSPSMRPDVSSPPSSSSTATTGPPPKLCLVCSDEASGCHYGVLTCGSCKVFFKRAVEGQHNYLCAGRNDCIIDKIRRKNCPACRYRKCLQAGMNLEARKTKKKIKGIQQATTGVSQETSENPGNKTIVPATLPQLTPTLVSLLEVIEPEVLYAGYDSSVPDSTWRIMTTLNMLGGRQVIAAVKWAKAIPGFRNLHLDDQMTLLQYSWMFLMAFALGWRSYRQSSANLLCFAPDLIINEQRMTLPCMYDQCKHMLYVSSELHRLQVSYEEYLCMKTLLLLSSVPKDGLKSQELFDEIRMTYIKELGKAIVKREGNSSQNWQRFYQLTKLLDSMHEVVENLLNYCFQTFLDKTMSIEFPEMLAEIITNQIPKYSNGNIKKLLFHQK
Test [6] shares this target. Briefly: GR-EFC Redistribution (AID 451; calls by dose curve; also: potency is read from the fitted curve at half-maximal effect). To be noted: CHO-K1 GR-EFC translocation, beta-gal luminescence, 2 h. In short, it runs like this:
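CHO-K1 cells expressing nuclear EA and GR-ED fragments of b-gal; compounds titrated up to 46 uM final, 2 h at 37 C. GR nuclear translocation read as complemented b-gal luminescence after 1 h RT detection.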

Test [7] has as its target Mitogen-activated protein kinase 10 (Mus musculus) (UniProt Q61831). In words: JNK3 AlphaScreen Assay (AID 530).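 Also: kinase came from lysate of stimulated human HepG2 cells; signal reports phosphorylation of biotinylated GST-cJun 1-79 at Ser73 with 10 µM ATP; % is scaled to controls: 0 for no effect and ±100 for the full control effect.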 To be noted: JNK3 lysate, c-Jun phosphorylation; series mostly up to 57.1 µM. In outline: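 Activity was read by AlphaScreen after JNK3-containing HepG2 lysate (cytokine pre-activated) phosphorylated biotinylated GST-cJun with 10 uM ATP at room temperature. Phospho-Ser73 cJun antibody with Protein-A acceptor beads provided detection.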
In general terms: Alpha assays give light when donor and acceptor beads are brought close together.

The target in test [8] is 3',5'-cyclic-AMP phosphodiesterase 4B (Homo sapiens) (UniProt Q07343). In words: qHTS Assay for Inhibitors of PDE-IV (AID 607; active = well fitted activation curve with a large enough effect in the main read-out, with a control signal flat, not every such curve was filed as active; also: % of control where 0% means no effect). To be noted: HEK293 ACTOne CNG channel cells, membrane potential fluorescence; series mostly up to 22.9 µM. In outline:
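ACTOne HEK293 cells carry a modified cAMP-gated CNG channel and express endogenous PDE4; plated 1000 cells/well, compounds up to 22.9 uM final. Membrane-potential dye fluorescence (ex 535/em 590) was read; parental cells received 10 uM forskolin + 100 uM RO 20-1724.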
Background: In qHTS, concentration-response curves come from the screen itself.

Test [9] concerns the target Cytochrome P450 3A4 (Homo sapiens) (UniProt P08684). In words: qHTS Assay for Inhibitors and Substrates of Cytochrome P450 3A4 (AID 884; active = well fitted inhibition curve with a large enough effect; also: potency is read from the fitted curve at half-maximal effect; nearly all actives have a fitted effect of over 50% in size). To be noted: recombinant CYP3A4, Luciferin-PPXE luminescence; series mostly up to 57.1 µM. In outline:
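Luminescent readout of luciferin produced by CYP3A4 (20 nM) dealkylation of Luciferin-PPXE, 25 uM (its KM). NADPH-driven reaction ran 60 min at RT after 10 min compound preincubation; data scaled to 57 uM ketoconazole as 100% inhibition.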

Test [10] has as its target Cytochrome P450 2C19 (Homo sapiens) (UniProt P33261). In words: qHTS Assay for Inhibitors and Substrates of Cytochrome P450 2C19 (AID 899; active = well fitted inhibition curve with a large enough effect; also: nearly all actives have a fitted effect of over 60% in size; also: potency is read from the fitted curve at half-maximal effect). To be noted: recombinant CYP2C19, luciferin-H EGE luminescence; series mostly up to 11.4 µM. In short, it runs like this:
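Luminescent read-out of luciferin formed from Luciferin-H EGE (10uM, equal to KM). Enzyme 5nM in 50mM KPO4; compound added, 10 min at 37C, then NADPH regenerating system for 60 min at 37C. Full inhibition defined by 57uM ketoconazole.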

The target of test [11] is Cytochrome P450 1A2 (Homo sapiens) (UniProt P05177). Briefly: p450-cyp1a2 (AID 410; calls by dose curve;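 also: -100% = full effect of reference inhibitor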). To be noted: recombinant CYP1A2, luciferin-ME demethylation, luminescence; series mostly up to 11.4 µM. In outline: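 O-Demethylation of luciferin 6' methyl ether by human CYP1A2 is monitored as luciferase luminescence. Substrate sits at Km (100uM); enzyme is 20nM. Values are scaled to 57 uM furafylline as maximal inhibition.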
Cytochrome P450 1A2 (Homo sapiens), sequence (P05177 whole entry, looked up): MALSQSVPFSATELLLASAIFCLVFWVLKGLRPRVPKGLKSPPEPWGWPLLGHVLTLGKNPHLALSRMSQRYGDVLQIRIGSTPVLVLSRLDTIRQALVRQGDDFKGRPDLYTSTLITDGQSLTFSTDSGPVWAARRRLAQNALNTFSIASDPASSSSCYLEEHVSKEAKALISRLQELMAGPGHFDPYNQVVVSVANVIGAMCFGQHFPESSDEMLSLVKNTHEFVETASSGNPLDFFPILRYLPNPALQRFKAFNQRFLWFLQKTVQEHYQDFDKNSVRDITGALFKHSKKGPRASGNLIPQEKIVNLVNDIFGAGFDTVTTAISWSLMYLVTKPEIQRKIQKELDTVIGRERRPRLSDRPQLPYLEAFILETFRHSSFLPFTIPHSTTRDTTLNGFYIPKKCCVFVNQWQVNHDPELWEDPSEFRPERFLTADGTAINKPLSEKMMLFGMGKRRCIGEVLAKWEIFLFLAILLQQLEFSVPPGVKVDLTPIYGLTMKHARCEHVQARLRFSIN

The target in test [12] is Cytochrome P450 2D6 (Homo sapiens) (UniProt P10635). Briefly: qHTS Assay for Inhibitors and Substrates of Cytochrome P450 2D6 (AID 891; active = well fitted inhibition curve with a large enough effect; also: nearly all actives have a fitted effect of over 60% in size; also: potency is read from the fitted curve at half-maximal effect). To be noted: recombinant CYP2D6, luciferin-ME EGE luminescence; series mostly up to 11.4 µM. In short, it runs like this:
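Luminescent read-out of luciferin formed by 5 nM human CYP2D6 demethylating 30 uM Luciferin-ME EGE (Km level) over 60 min at room temperature after NADPH regeneration addition. Data normalized to full inhibition by 1.43 uM quinidine.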

The values that follow come from PubChem BioAssay (NCATS).

Values without a mark were called inactive. Records with an inconclusive call do not appear. Active and inactive are the calls of the source. Unless noted, calls follow the shape of the dose curve; as a rule, active = well fitted curve in either direction with a large enough effect (not every such curve was filed as active); inconclusive = small, poorly fitted or top-dose-only effect, or another doubt; inactive = flat fitted curve, though single readings scatter.

3',5'-cyclic-AMP phosphodiesterase 4B (Homo sapiens), sequence (Q07343 whole entry, looked up): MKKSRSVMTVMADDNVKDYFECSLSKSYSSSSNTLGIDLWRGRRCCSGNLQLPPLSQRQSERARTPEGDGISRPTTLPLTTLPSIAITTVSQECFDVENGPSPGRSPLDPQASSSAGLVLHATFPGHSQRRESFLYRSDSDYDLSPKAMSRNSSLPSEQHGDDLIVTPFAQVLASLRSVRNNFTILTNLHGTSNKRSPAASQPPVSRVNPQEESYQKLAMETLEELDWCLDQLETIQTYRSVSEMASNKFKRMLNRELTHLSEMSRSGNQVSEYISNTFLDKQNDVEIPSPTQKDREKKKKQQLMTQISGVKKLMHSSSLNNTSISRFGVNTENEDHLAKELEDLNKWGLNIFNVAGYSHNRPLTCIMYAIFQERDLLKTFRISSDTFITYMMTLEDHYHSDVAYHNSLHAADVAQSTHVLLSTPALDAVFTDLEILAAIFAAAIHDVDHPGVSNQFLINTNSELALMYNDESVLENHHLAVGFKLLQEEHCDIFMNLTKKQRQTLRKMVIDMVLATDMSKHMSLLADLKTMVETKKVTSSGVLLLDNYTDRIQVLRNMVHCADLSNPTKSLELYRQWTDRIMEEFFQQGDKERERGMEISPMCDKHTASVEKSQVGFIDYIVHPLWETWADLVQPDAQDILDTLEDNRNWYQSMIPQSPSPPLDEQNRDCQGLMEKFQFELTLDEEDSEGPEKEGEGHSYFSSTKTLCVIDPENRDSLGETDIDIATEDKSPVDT
Lysosomal acid glucosylceramidase (Homo sapiens), sequence (P04062 whole entry, looked up): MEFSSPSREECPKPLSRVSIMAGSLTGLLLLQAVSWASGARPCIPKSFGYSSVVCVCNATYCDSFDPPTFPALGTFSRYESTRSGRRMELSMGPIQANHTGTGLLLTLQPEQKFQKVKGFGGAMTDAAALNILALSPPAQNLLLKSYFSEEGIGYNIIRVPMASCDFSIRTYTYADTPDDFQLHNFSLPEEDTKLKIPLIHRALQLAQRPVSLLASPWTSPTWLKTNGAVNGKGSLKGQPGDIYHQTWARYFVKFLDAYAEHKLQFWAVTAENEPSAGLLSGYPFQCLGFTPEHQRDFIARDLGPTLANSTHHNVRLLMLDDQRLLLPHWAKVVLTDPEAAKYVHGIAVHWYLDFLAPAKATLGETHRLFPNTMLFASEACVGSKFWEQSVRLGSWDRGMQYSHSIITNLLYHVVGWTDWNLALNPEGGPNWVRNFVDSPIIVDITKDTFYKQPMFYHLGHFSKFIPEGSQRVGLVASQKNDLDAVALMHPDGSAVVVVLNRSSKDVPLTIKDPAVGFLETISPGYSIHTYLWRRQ
Cytochrome P450 2C19 (Homo sapiens), sequence (P33261 whole entry, looked up): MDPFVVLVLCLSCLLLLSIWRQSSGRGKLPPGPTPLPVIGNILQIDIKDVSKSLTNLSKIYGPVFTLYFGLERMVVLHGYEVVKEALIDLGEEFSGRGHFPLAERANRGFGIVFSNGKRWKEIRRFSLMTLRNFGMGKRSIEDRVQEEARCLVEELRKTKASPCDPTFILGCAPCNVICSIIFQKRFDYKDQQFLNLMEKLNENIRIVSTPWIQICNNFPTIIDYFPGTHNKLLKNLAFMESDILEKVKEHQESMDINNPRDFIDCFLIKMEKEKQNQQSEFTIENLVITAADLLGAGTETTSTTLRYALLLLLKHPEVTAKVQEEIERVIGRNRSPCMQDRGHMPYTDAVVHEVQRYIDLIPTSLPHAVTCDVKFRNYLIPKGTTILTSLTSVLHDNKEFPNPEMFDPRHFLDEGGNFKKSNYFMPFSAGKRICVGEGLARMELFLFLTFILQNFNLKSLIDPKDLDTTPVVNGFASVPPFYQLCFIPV
Cytochrome P450 2D6 (Homo sapiens), sequence (P10635 whole entry, looked up): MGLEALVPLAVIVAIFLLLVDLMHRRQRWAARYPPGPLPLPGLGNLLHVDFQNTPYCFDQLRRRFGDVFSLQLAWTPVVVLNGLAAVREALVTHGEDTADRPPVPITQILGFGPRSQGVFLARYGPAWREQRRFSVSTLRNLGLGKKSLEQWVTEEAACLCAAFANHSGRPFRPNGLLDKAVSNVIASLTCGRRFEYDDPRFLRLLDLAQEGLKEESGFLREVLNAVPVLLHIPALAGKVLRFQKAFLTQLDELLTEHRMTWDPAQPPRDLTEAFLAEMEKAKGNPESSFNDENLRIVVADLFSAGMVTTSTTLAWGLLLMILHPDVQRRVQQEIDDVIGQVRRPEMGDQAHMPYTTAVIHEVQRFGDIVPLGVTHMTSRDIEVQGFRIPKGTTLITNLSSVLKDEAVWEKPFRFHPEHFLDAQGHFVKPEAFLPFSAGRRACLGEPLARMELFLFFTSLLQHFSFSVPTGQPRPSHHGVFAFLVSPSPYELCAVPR
Cytochrome P450 3A4 (Homo sapiens), sequence (P08684 whole entry, looked up): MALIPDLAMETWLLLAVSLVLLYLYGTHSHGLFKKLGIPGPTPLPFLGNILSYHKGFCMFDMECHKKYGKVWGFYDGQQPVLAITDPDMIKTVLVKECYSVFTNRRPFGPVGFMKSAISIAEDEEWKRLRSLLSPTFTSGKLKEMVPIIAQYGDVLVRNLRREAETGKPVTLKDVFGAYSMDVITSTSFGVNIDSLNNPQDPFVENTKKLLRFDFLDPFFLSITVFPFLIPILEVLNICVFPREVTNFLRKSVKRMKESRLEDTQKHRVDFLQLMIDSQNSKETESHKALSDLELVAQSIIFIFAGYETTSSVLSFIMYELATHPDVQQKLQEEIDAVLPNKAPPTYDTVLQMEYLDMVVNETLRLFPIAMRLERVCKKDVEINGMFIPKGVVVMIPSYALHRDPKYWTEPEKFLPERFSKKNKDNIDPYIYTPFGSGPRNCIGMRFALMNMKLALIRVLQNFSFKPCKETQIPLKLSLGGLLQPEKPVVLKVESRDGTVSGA

Turning to `S=P(C1CCCCC1)(C1CCCCC1)[C@H](c1cccnc1)N1CCCC1`, the Potency in test [1] was above 11.4 µM; in test [5], above 46 µM; in test [6], above 9.22 µM; in [9], 3.16 µM (active); in [10], 1.26 µM (active). Also, the figures for the activity change, negative = inhibition in [2], in test [3] and in [7] were 10.9%, 5.74% and 0.158% [at 11.4 µM], respectively. Further, in test [4], the activity, negative = inhibition is -1.57%. Also, the outcome in test [8] was inactive.

For the molecule `C[C@@](Br)(C(=O)O)[C@H](Br)C(=O)O`, the Potency in test [1] is above 11.4 µM; in [5] it was above 46 µM; in [6], above 9.22 µM. Besides, the values for the activity change, negative = inhibition in test [2], in [3] and in test [7] were 3.08%, 17.1% and 1.39% [at 11.4 µM], respectively. Further, in test [4], the activity, negative = inhibition was 8.31%. Also, in test [8], the molecule was classed as inactive.

Consider `O=C(Oc1ccc(S(=O)(=O)F)cc1F)c1ccccc1Cl`, for which the Potency in test [1] is above 11.4 µM; in [5], above 46 µM; in test [6], above 9.22 µM. Also, the activity change, negative = inhibition was -4.95% in [2], 5.76% in test [3] and 2.49% [at 11.4 µM] in [7]. In test [4], the activity, negative = inhibition is -0.302%. For the same molecule, the call in [8] was inactive.

Take `CCC1=C(C[C@H]2NCCc3cc(OC)c(OC)cc32)C[C@H]2c3ccccc3CCN2C1`: the Potency in [1] is above 11.4 µM; in [5], above 46 µM; in test [6], above 9.22 µM; in test [12], 0.316 µM (active). For the same molecule, the activity change, negative = inhibition in test [2] is 9.05%; in test [7] it was 5.5% [at 11.4 µM]. Also, the Potency entry in test [11] was “inactive”. For the same molecule, in [4], the activity, negative = inhibition is 8.03%.

As for `O=[As](O)(O)c1ccc(NCc2ccccc2)cc1`, the Potency in test [1] was above 11.4 µM; in [5], above 46 µM; in [6], above 9.22 µM. The figures for the activity change, negative = inhibition in [2], in test [3] and in test [7] were -4.31%, 11% and 1.56% [at 11.4 µM], respectively. The activity, negative = inhibition in test [4] is 11.2%. Moreover, the molecule was classed as inactive in test [8]. Also, the Potency entry in test [12] was “inactive”.

On to `N[C@@H](Cc1c[nH]c2cc([N+](=O)[O-])ccc12)C(=O)O`, for which the Potency in [1] is above 11.4 µM; in test [5], above 46 µM; in test [6], above 9.22 µM. The activity change, negative = inhibition in test [2] was -8.44%; in test [3], 5.87%; in test [7], 4.66% [at 11.4 µM]. The activity, negative = inhibition in test [4] is 10.4%. In [8], the result was inactive.

Regarding `O=C(O)c1cccc([As]=[As]c2cccc(C(=O)O)c2)c1` (stereo not drawn), the figures for the Potency in test [1], in [5] and in test [6] were above 11.4 µM, above 46 µM and above 9.22 µM, respectively. Besides, the activity change, negative = inhibition in test [2] was -0.316%; in [3], -6.47%; in test [7], -0.547% [at 11.4 µM]. In addition, in [4], the activity, negative = inhibition was 2.08%. For the same molecule, the outcome in test [8] was inactive.

With `CC(C)CNCCc1ccccn1`, the Potency in test [1] is above 11.4 µM; in test [5], above 46 µM; in test [6], above 9.22 µM. In addition, the activity change, negative = inhibition was 11.4% in [2], 10.3% in [3] and 2.37% [at 11.4 µM] in [7]. Moreover, the activity, negative = inhibition in test [4] is 0.662%. Moreover, the molecule was called inactive in [8]. In [10], the Potency result was “inactive”.
